Screening data (PubChem)
Compounds with a hit are over-represented: about 1.4% of the library has one in this group of screens.
CRFR2-BP ag = CRF-BP/CRF-R2 complex agonism; HEK293 CRF-R2/CRF-BP, calcium dye fluorescence (FLIPR); percent of saturating CRF peptide response; activation, % at 13.2 µM; actives 0.46% (n = 350,000);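 active = activation of at least 50%, plus an integration ratio under a set limit after plate pattern correction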
IDE act = IDE (human) activation, cell-based; P14735; HEK cells, FAbeta-B cleavage, fluorescence polarization; 0% vehicle, 100% cell-free pure enzyme wells; activation, % at 5.96 µM; actives 0.073% (n = 340,000);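 active = activation above the mean of all tested compounds plus 3 SD, set per screening campaign, cut at about 17% in these data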
Target sequence (P14735 whole entry, looked up): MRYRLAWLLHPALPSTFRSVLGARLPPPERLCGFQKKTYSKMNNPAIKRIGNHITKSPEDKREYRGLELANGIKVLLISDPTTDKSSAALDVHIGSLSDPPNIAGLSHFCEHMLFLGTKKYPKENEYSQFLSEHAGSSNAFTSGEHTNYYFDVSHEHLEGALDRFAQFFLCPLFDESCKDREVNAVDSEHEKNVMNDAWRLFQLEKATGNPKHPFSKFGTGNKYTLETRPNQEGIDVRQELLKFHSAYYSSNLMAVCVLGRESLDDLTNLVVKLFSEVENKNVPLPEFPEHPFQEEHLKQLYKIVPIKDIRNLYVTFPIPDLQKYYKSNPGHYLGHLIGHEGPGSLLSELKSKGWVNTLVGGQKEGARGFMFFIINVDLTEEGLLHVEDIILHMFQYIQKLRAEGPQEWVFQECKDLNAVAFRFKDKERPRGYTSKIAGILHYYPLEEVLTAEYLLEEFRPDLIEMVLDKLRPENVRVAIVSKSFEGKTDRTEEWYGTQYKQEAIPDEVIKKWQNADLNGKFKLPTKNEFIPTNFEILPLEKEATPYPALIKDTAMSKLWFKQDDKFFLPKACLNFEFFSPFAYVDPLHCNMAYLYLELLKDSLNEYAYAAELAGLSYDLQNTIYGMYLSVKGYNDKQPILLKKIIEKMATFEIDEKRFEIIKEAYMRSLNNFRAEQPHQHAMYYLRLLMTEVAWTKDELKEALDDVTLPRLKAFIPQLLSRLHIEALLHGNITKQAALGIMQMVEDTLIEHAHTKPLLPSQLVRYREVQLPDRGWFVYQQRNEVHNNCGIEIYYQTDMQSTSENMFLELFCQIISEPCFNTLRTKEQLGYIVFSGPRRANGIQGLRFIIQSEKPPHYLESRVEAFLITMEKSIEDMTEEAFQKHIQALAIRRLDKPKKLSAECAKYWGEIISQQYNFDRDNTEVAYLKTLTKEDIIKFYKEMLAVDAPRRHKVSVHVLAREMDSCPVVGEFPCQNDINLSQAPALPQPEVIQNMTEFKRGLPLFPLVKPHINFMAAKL
HNF4A DNA FP = change in binding of human HNF4 alpha to DNA. activity change, % at 10 µM. HNF4a-FITC DNA binding, fluorescence polarization, 1 h. actives 0.3% (n = 360,000). AID 1224865; in the data active = activity change above about 30%, passing the limit was not always enough
IDE cell inh = cellular human IDE inhibition. HEK cells, FAbetaB cleavage, fluorescence polarization. inhibition, % at 5.59 µM. actives 0.41% (n = 320,000). AID 434962;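 active = percent inhibition above the average of all tested compounds plus 3 SD, set per screening campaign, cut at about 16% in these data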;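 note: IDE supplied by intact live HEK cells; FP after avidin binding of uncleaved biotin substrate so inhibition keeps polarization high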
TPT1 inh = blocks Candida albicans tRNA 2'-phosphotransferase. actives 0.81% (n = 300,000). AID 1962. inhibition, % at 5 µM. recombinant caTPT1, FP RNA substrate dephosphorylation;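 active = inhibition above the mean of all tested compounds plus 3 SD, set per screening campaign, cut at about 24% in these data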
IDE cell inh cf = cellular human IDE inhibition, confirmation; shares compounds with IDE cell inh; HEK cells, FAbetaB cleavage, fluorescence polarization; inhibition, % at 5.59 µM; actives 51% (n = 1,200); AID 435028;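 active = mean inhibition across triplicate wells above the cutoff set by the earlier primary insulin-degrading enzyme screen, cut at about 16% in these data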
HEK293 tox = counter-screen for IDE inhibitors: cytotoxicity in HEK cells; shares compounds with IDE cell inh; HEK293 cytotoxicity, ATP luminescence; inhibition, % at 5.59 µM; actives 28% (n = 1,200); AID 449730; in the data active = inhibition above about 22%
Numbers stand for hits; . = inactive; / = not tested or not shown.

SMILES | CRFR2-BP ag | IDE act | HNF4A DNA FP | IDE cell inh | TPT1 inh | IDE cell inh cf | HEK293 tox
CC1CCCN(C(=O)c2cc(N3C(=O)C4C5CCC(C5)C4C3=O)ccc2Cl)C1 (configuration not stated) | / | / | / | . | . | / | /
COc1ccc(-c2nnc3ccc(SCC(=O)Nc4nc5ccccc5s4)nn23)cc1OC | . | . | . | 18 | . | . | .
COc1ccccc1NC(=O)c1ccc(NC(=O)COC(=O)C2CC2C)cc1 (configuration not stated) | . | . | . | 19 | . | . | .
COc1ccccc1N1CCN(C(=O)c2cc(N3C(=O)C4C5CCC(C5)C4C3=O)ccc2Cl)CC1 (configuration not stated) | . | . | . | 31 | . | 21 | .
COc1cccc(C(=O)Nc2nc(-c3ccncc3)cs2)c1 | . | . | . | 26 | . | . | .
COc1ccc(/C=C2\SC(=S)N(c3cccnc3)C2=O)cc1 | . | . | . | . | . | / | /
CCOC(=O)C1=CN(Cc2cccc(-c3ccc(Cl)nc3)c2)S(=O)(=O)N(C)C1C (configuration not stated) | . | . | . | / | / | / | /
Cc1cc(Br)cc(Br)c1OCC(=O)NNC(=O)Nc1ccccc1 | . | . | . | . | . | / | /
C/C(=N/NC(=O)CN1CCN(Cc2ccccc2Cl)CC1)c1cccnc1 | . | . | . | 23 | . | . | .
CCN(CC)c1ccc(-n2c(C)cc(C=O)c2C)cc1 | . | . | . | . | . | / | /
Cc1cccc[n+]1CC(=O)/C=C1\N(C)c2ccccc2C1(C)C | . | . | . | . | . | / | /
CC(=O)Oc1c(Cl)cc(Cl)cc1/C=C/c1ccc2ccccc2n1 | . | . | . | 45 | . | 68 | .
NC(=O)c1ccc(N=Cc2c(O)ccc3ccccc23)cc1 | . | . | . | . | . | / | /
Cc1cccc(N2CCN(CC(=O)Nc3ccc(S(=O)(=O)N4CCOCC4)cc3)CC2)c1C | . | . | . | 19 | . | . | 43
O=C(O)CC12CC3CC(C1)CC(n1ncc(NCc4ccccc4Cl)c(Cl)c1=O)(C3)C2 | . | . | . | 39 | . | 20 | .
CC(C)(C)NC(=O)NC(=O)CN1CCN(c2cccc(Cl)c2)CC1 | . | . | . | 41 | . | 22 | .
Clc1nc(Cl)nc(NCCC2=CCCCC2)n1 | . | . | . | . | . | / | /
COc1ccc(N(CC(=O)N2CCN(c3ccc(Cl)cc3)CC2)S(=O)(=O)c2c(C)n[nH]c2C)cc1 | . | . | . | 18 | . | . | .
Cc1ccc(C2C=C(c3ccccc3)Nc3ncnn32)cc1 (configuration not stated) | . | . | . | . | . | / | /
O=C1COc2ccc(S(=O)(=O)Nc3ccc(F)cc3)cc2N1 | . | . | . | . | . | / | /
Cc1cc(Cl)ccc1-c1cc2nc(NCCCN(C)C)n(C)c(=O)c2s1 | / | / | . | / | / | / | /
O=C1/C(=C/c2ccc(O)c([N+](=O)[O-])c2)SC(=S)N1Cc1ccccc1 | . | . | . | . | . | / | /
CCN1/C(=C/C=C/c2oc3ccc4ccccc4c3[n+]2CC)Oc2ccc3ccccc3c21 | 153 | / | / | 82 | . | 133 | 112
Nc1ccc2nc3c(=O)n(CCc4ccccc4)c(=O)[nH]c3nc2c1 | 195 | / | . | 32 | . | 63 | .
O=C(COC(=O)c1cccc(-n2cnnn2)c1)c1ccc(F)c(F)c1 | . | / | . | / | / | / | /
SMILES | CRFR2-BP ag | IDE act | HNF4A DNA FP | IDE cell inh | TPT1 inh | IDE cell inh cf | HEK293 tox
O=C(CNC(=O)c1ccc(Cl)cc1)OCC(=O)N1CCCC1 | . | . | . | . | . | / | /
Cc1ccc(NC(=O)C2CC2C)c(Cl)c1 (configuration not stated) | . | . | . | . | . | / | /
Oc1[nH]c(N=C2N=c3ccccc3=N2)c2ccccc12 | . | . | . | 26 | . | 20 | 76
O=C(CN1CCN(Cc2ccccc2Cl)CC1)N/N=C/C=C/c1ccccc1[N+](=O)[O-] | . | . | . | 22 | . | . | .
CCOc1ccc(NC(=O)CSc2nc3c(c(=O)n2C)SC(C)C3)cc1 (configuration not stated) | . | . | . | 16 | . | . | .
O=C(CSc1nnc(CCCOc2ccc(Cl)cc2Cl)o1)Nc1ccc(C(=O)O)cc1 | . | . | . | 18 | . | . | .
Cc1ccc(-c2cc(C(=O)Nc3ccc(S(=O)(=O)N4CC(C)OC(C)C4)cc3)[nH]n2)c(O)c1 (configuration not stated) | . | . | . | 20 | . | . | 32
COc1ccc(C(=O)N2CCCC(C)(C(=O)NS(=O)(=O)C3CC3)C2)c(OC)c1 (configuration not stated) | / | / | . | / | / | / | /
CCOC(=O)[C@]12CCC=C1N(Cc1cccc3ccccc13)C(=O)[C@H](CC(=O)N1CCN(C(=O)c3ccco3)CC1)C2 | / | / | . | / | / | / | /
Cc1ccc(C(=O)/C=C/c2c[nH]c3ccccc23)cc1 | . | . | . | . | . | / | /
N#Cc1c2c(c[nH]c1=O)CCN2Cc1ccccc1 | . | . | . | 16 | . | . | .
O=C(CSc1nnc(COc2ccc(Cl)cc2Cl)o1)Nc1ccccn1 | . | . | . | . | . | / | /
O=C1c2ccccc2-c2onc3ccc(NCc4ccco4)c1c23 | 148 | . | . | 20 | . | 91 | 27
CC(=O)Oc1ccccc1/C=C/c1nc2ccccc2c(=O)o1 | . | . | . | . | . | / | /
O=c1oc2cc(O)ccc2cc1-c1nc2c(s1)CCc1ccccc1-2 | 279 | 31 | . | 128 | . | 26 | .
O=C1C=C(c2ccccc2)OC(c2ccccc2)O1 (configuration not stated) | . | . | . | . | . | / | /
Cn1c(N/N=C/c2c[nH]c3ccccc23)nc2ccccc21 | . | . | . | 29 | . | . | 63
CCOc1ccc(NC(=O)N[C@@H](Cc2ccccc2)C(=O)O)cc1 | . | . | . | . | . | / | /
O=C1Nc2ccccc2Oc2cc([N+](=O)[O-])ccc21 | . | . | . | . | . | / | /
CCOC(=O)c1c(C)[nH]c(C(=O)Cn2nnc(-c3ccccc3Cl)n2)c1C | . | . | . | 19 | . | . | .
O=C(O)CC12CC3CC(C1)CC(n1ncc(NCc4ccc(F)cc4Cl)c(Cl)c1=O)(C3)C2 | . | . | . | 28 | . | 21 | .
Cc1cc(NC(=O)/C(C#N)=C/c2ccc(-c3cccc(C(F)(F)F)c3)o2)n(-c2ccccc2)n1 | . | . | . | . | . | / | /
Nc1ccc2nc3c(=O)n(C4CCCCC4)c(=O)[nH]c3nc2c1 | 167 | . | . | 57 | . | 88 | .
S=c1nccc(-c2cccs2)[nH]1 | . | . | . | 20 | . | . | .
O=C(COc1ccc(S(=O)(=O)N2CCOCC2)cc1)N1CCN(c2ccccc2)CC1 | . | . | . | 21 | . | . | 22
